Data from PubChem BioAssay (NCI).
Compounds without any hit were thinned out: in the full panel of roughly 83,000, 20% have a hit.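 Treatment: one concentration, 48 hours, 96-well format. Scoring: percent growth, with anything below 10 considered active.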 The source made the active and inactive calls.

Tests used:
Assay in all cases: NCI-60 one-dose screen, 48 h (100 = growth as untreated, 0 = no growth, -100 = all killed)
Details in all cases: 10 µM unless noted
HCT-15 colon = test system: HCT-15 colon
HT29 colon = test system: HT29 colon
SNB-75 CNS = test system: SNB-75 CNS
SNB-19 CNS = test system: SNB-19 CNS
U251 CNS = test system: U251 CNS
PC-3 prostate = test system: PC-3 prostate
SK-MEL-5 melanoma = test system: SK-MEL-5 melanoma
UACC-62 melanoma = test system: UACC-62 melanoma
LOX IMVI melanoma = test system: LOX IMVI melanoma
SK-MEL-28 melanoma = test system: SK-MEL-28 melanoma

Measured: growth

Cc1ccc(Cl)cc1NC(=O)Nc1nc2ccc([N+](=O)[O-])cc2s1
active: HCT-15 colon -4.98% | HT29 colon -18.9% | SNB-75 CNS -26.6% | SNB-19 CNS 7.85% | U251 CNS -26.6% | PC-3 prostate 2.69% | SK-MEL-5 melanoma -81.1% | UACC-62 melanoma -15.4% | LOX IMVI melanoma -21.1% | SK-MEL-28 melanoma -17%

O=C(Nc1ccc(-c2ccc3c(c2)NC(=O)/C3=C\c2ccc[nH]2)cc1)Nc1cccc(Cl)c1
active: HCT-15 colon -32.5% | HT29 colon -61.5% | U251 CNS -52.4% | SK-MEL-5 melanoma -45.7% | UACC-62 melanoma -36.3% | LOX IMVI melanoma -88.4% | SK-MEL-28 melanoma -4.21%
inactive: SNB-75 CNS 16.6% | SNB-19 CNS 19.8% | PC-3 prostate 13.5%

CCCCCCCCc1ccc(C(=O)Nc2ccc(C)c(OP(=O)(O)O)c2)cc1
inactive: HCT-15 colon 95.5% | HT29 colon 106% | SNB-75 CNS 89.8% | SNB-19 CNS 91% | U251 CNS 92% | PC-3 prostate 91.3% | SK-MEL-5 melanoma 103% | UACC-62 melanoma 90.6% | LOX IMVI melanoma 92.9% | SK-MEL-28 melanoma 116%

CCCCNC(=S)Nc1ccc(OCc2nc3ccc(Cl)cc3[nH]2)cc1
active: LOX IMVI melanoma -29.8%
inactive: HCT-15 colon 14.5% | HT29 colon 28.4% | SNB-75 CNS 26.4% | SNB-19 CNS 53% | U251 CNS 23.7% | PC-3 prostate 35.4% | SK-MEL-5 melanoma 42.5% | UACC-62 melanoma 29.9% | SK-MEL-28 melanoma 45.5%

O=C(NC(=S)N1CCN(c2ncnc3c2cnn3-c2ccccc2)CC1)c1ccc(Br)cc1
inactive: HCT-15 colon 58.3% | HT29 colon 86.4% | SNB-19 CNS 46.6% | U251 CNS 56.5% | PC-3 prostate 64.8% | SK-MEL-5 melanoma 75% | UACC-62 melanoma 60.6% | LOX IMVI melanoma 41.1% | SK-MEL-28 melanoma 77.1%
active: SNB-75 CNS 7.89%

Cn1cc(-c2cc(N)n3nc(-c4c[nH]c5ccc(F)cc45)cc3n2)c2cccnc21
active: HCT-15 colon -52.3% | HT29 colon -70.1% | SNB-75 CNS -48.5% | SNB-19 CNS -24.8% | U251 CNS -84.7% | PC-3 prostate -45.3% | SK-MEL-5 melanoma -98.4% | UACC-62 melanoma -93.6% | LOX IMVI melanoma -97.9% | SK-MEL-28 melanoma -92.6%

CC1=C(C(=O)Nc2ccccc2)C(c2ccc3ccccc3c2)n2c(nc3ccccc32)N1 (stereo not given)
active: SNB-75 CNS -11.1% | LOX IMVI melanoma 9.5%
inactive: HCT-15 colon 40.5% | HT29 colon 69% | SNB-19 CNS 79.4% | U251 CNS 28.6% | PC-3 prostate 21.7% | SK-MEL-5 melanoma 87.3% | UACC-62 melanoma 75% | SK-MEL-28 melanoma 63.2%

Cc1ccc(-c2cc(-c3ccccc3)[nH]c(=O)c2C#N)cc1
inactive: HCT-15 colon 71% | HT29 colon 114% | SNB-75 CNS 99.4% | SNB-19 CNS 84.3% | U251 CNS 90.8% | PC-3 prostate 83.7% | SK-MEL-5 melanoma 90% | UACC-62 melanoma 84.6% | LOX IMVI melanoma 83% | SK-MEL-28 melanoma 109%

N#CCc1nnc(NC(=O)c2ccc(-n3c(=O)[nH]c4ccccc4c3=O)cc2)s1
inactive: HCT-15 colon 97.1% | HT29 colon 116% | SNB-75 CNS 86.8% | SNB-19 CNS 94.6% | U251 CNS 106% | PC-3 prostate 105% | SK-MEL-5 melanoma 102% | UACC-62 melanoma 86.8% | LOX IMVI melanoma 90.5% | SK-MEL-28 melanoma 103%

CN1CCN(C(=O)CCN(C(=O)Oc2cc3c(c4ccccc24)[C@H](CCl)CN3C(=O)c2cc3cc(OCCCN4CCC4)ccc3[nH]2)[C@H]2CCSSC2)CC1
active: HCT-15 colon -37% | HT29 colon -69.8% | SNB-75 CNS -58.5% | SNB-19 CNS -50.7% | U251 CNS -65.9% | PC-3 prostate -65% | SK-MEL-5 melanoma -93.7% | UACC-62 melanoma -81.9% | LOX IMVI melanoma -71.8% | SK-MEL-28 melanoma -89.2%

N#CC1=C(c2cccs2)Nc2c(c(-c3ccccc3)nn2-c2ccccc2)C12C(=O)Nc1ccc(Br)cc12 (stereo not given)
active: HCT-15 colon -6.66% | HT29 colon -32.8% | SNB-75 CNS -39.5% | SNB-19 CNS 7.99% | U251 CNS -47.8% | PC-3 prostate -3.33% | SK-MEL-5 melanoma 0.371% | UACC-62 melanoma -52.3% | LOX IMVI melanoma -11.3% | SK-MEL-28 melanoma -69.6%

COC(=O)c1cc(C(=O)C(F)(F)F)n2c3ccccc3c3ccccc3c12
inactive: HCT-15 colon 93.8% | HT29 colon 96.1% | SNB-19 CNS 67.8% | U251 CNS 70.1% | PC-3 prostate 66.8% | SK-MEL-5 melanoma 95.8% | UACC-62 melanoma 69.3% | LOX IMVI melanoma 77.2% | SK-MEL-28 melanoma 111%
active: SNB-75 CNS 6.37%

O=C(N/N=C/c1c[nH]c2ccccc12)Nc1ccc(F)c(Cl)c1
active: LOX IMVI melanoma 4.2%
inactive: HCT-15 colon 20.2% | HT29 colon 33.5% | SNB-75 CNS 48% | SNB-19 CNS 73.4% | U251 CNS 42.2% | PC-3 prostate 43.3% | SK-MEL-5 melanoma 34% | UACC-62 melanoma 48.6% | SK-MEL-28 melanoma 58.8%

COc1ccc2c(c1)C(Sc1ccc(Cl)cc1)c1c(nc(N)c(C#N)c1N)O2 (stereo not given)
active: LOX IMVI melanoma -2.6%
inactive: HCT-15 colon 58.9% | HT29 colon 75.2% | SNB-75 CNS 36.9% | SNB-19 CNS 65.1% | U251 CNS 51.9% | PC-3 prostate 20% | SK-MEL-5 melanoma 36.5% | UACC-62 melanoma 64.3% | SK-MEL-28 melanoma 99.8%

c1n[nH]cc1-c1nc2ccc3[nH]ncc3c2c2c1CC1(CCOCC1)CC2
active: SNB-75 CNS 6.74%
inactive: HCT-15 colon 39% | HT29 colon 25.9% | SNB-19 CNS 37.4% | U251 CNS 29.3% | PC-3 prostate 47.4% | SK-MEL-5 melanoma 29% | UACC-62 melanoma 14% | LOX IMVI melanoma 29.2% | SK-MEL-28 melanoma 27.1%

O=C(NN1C(=O)/C(=C/C=C/c2ccc([N+](=O)[O-])o2)SC1=S)c1ccc([N+](=O)[O-])cc1
active: HCT-15 colon -85.4% | HT29 colon -80.3% | SNB-75 CNS -91.1% | SNB-19 CNS -100% | U251 CNS -89.4% | PC-3 prostate -72.5% | SK-MEL-5 melanoma -100% | UACC-62 melanoma -99.6% | LOX IMVI melanoma -97.1% | SK-MEL-28 melanoma -99%

O=c1[nH]c2ccccc2cc1COc1ccc(Nc2nccc(-c3ccc(Cl)cc3)n2)cc1
inactive: HCT-15 colon 101% | HT29 colon 105% | SNB-75 CNS 60.5% | SNB-19 CNS 93.4% | U251 CNS 86.5% | PC-3 prostate 106% | SK-MEL-5 melanoma 99.1% | UACC-62 melanoma 94.4% | LOX IMVI melanoma 96% | SK-MEL-28 melanoma 105%

CCCCC[C@@H]1C/C=C(\C)[C@@H](O)C(C)(C)C(=O)[C@@H](C)/C=C(\C)[C@@H]2C[C@H](O)C[C@](O)(CC(=O)O1)O2
active: SK-MEL-5 melanoma -17.6%
inactive: HCT-15 colon 38.4% | HT29 colon 50.4% | SNB-75 CNS 32.9% | SNB-19 CNS 37.2% | U251 CNS 61.2% | PC-3 prostate 21.4% | UACC-62 melanoma 55.8% | LOX IMVI melanoma 50.9% | SK-MEL-28 melanoma 76.3%

NNc1ncnc2sc3c(c12)CCN(Cc1ccccc1)C3
inactive: HCT-15 colon 32.9% | HT29 colon 20.7% | SNB-75 CNS 80.7% | SNB-19 CNS 69.4% | U251 CNS 51.4% | PC-3 prostate 59.5% | SK-MEL-5 melanoma 48% | UACC-62 melanoma 53.1% | LOX IMVI melanoma 39.7% | SK-MEL-28 melanoma 73%

CC[C@]12C=CCN3CC[C@]4(C(=C(C(=O)OC)C1)Nc1cc(OC)c([C@@H]5[C@H]6O[C@H]6[C@@]6(CC)CC(C(=O)OC)=C7Nc8cc(OC)ccc8[C@@]78CCN5[C@@H]68)cc14)[C@@H]32
inactive: HCT-15 colon 24.8% | HT29 colon 58.9% | SNB-75 CNS 50% | SNB-19 CNS 58.2% | U251 CNS 48.4% | PC-3 prostate 18.7% | SK-MEL-5 melanoma 27.9% | UACC-62 melanoma 42.9% | LOX IMVI melanoma 15.5% | SK-MEL-28 melanoma 82.5%

O=C(CSc1nnc(-c2ccc(-c3nc4ccccc4[nH]3)cc2)o1)Nc1ccccc1
inactive: HCT-15 colon 55.5% | HT29 colon 70.7% | SNB-75 CNS 46.6% | PC-3 prostate 86.2% | SK-MEL-5 melanoma 82.7% | UACC-62 melanoma 92.1% | SK-MEL-28 melanoma 36.3%
active: SNB-19 CNS 3.01% | U251 CNS -61% | LOX IMVI melanoma 3.54%

COc1cccc2nc(Nc3cccc(NC(=O)c4ccc(CN5CCN(C)CC5)c(C(F)(F)F)c4)c3)ccc12
active: HCT-15 colon -79.1% | HT29 colon -69.3% | SNB-75 CNS -97.5% | SNB-19 CNS -100% | U251 CNS -73.7% | PC-3 prostate -50.9% | SK-MEL-5 melanoma -100% | UACC-62 melanoma -99.1% | LOX IMVI melanoma -100% | SK-MEL-28 melanoma -100%

COc1ccc(NC(=O)CSc2nnc(-c3ccc(-c4nc5ccc(Cl)cc5[nH]4)cc3)o2)cc1
inactive: HCT-15 colon 41.9% | HT29 colon 47.8%
active: SNB-75 CNS 5.21% | SNB-19 CNS -29.2% | U251 CNS -58% | PC-3 prostate -20.7% | SK-MEL-5 melanoma 7% | UACC-62 melanoma -32.6% | LOX IMVI melanoma -33.3% | SK-MEL-28 melanoma -76%

CCc1ccccc1NC(=O)N/C(N)=N/c1nc2ccccc2s1
active: HCT-15 colon 0.728% | HT29 colon -25% | SNB-75 CNS 3.91% | SNB-19 CNS 9.49% | U251 CNS -18.9% | SK-MEL-5 melanoma -59.1% | LOX IMVI melanoma -53.7%
inactive: PC-3 prostate 21.8% | UACC-62 melanoma 13.8% | SK-MEL-28 melanoma 38%

COc1c(F)ccc(C(=O)Nc2ccc3nc(NC(=O)C4CCCN(S(=O)(=O)c5ccc(C(C)(C)C)cc5)C4)sc3c2)c1F (stereo not given)
inactive: HCT-15 colon 63.3% | HT29 colon 55.4% | SNB-75 CNS 66.4% | SNB-19 CNS 78.2% | U251 CNS 58.8% | PC-3 prostate 45.8% | SK-MEL-5 melanoma 66.5% | UACC-62 melanoma 55.9% | LOX IMVI melanoma 43.9% | SK-MEL-28 melanoma 81.3%

COc1ccc(N=Nc2c(N)nn3c(-c4ccc5c(c4)C=S=C5)ccnc23)cc1
inactive: HCT-15 colon 18.2% | HT29 colon 47.6% | SNB-75 CNS 35.6% | SNB-19 CNS 59.7% | U251 CNS 34.5% | PC-3 prostate 25% | SK-MEL-5 melanoma 16.9% | UACC-62 melanoma 38% | LOX IMVI melanoma 13% | SK-MEL-28 melanoma 63.1%
